Assay results from PubChem BioAssay (NCATS).
Inconclusive results are not listed. The source made the active and inactive calls. Calls follow the shape of the dose curve; as a rule, active = well fitted inhibition curve with a large enough effect; inconclusive = small, poorly fitted or top-dose-only effect; inactive = no such curve, though single readings can be large or run the other way.

These compounds were tested against Rap guanine nucleotide exchange factor 3 (Homo sapiens) (UniProt O95398) (assay: Confirmatory qHTS for antagonist of cAMP-regulated guanine nucleotide exchange factor 3 (EPAC1) (AID 1645880; also: nearly all actives have a fitted effect of over 55% in size)). Conditions: EPAC1 Rap1B-BODIPY-GDP exchange, fluorescence; series mostly up to 115 µM; activity, negative = inhibition: at the top concentration.
Description: Assay Provider (PI): Xiaodong Cheng Ph.D. The University of Texas Medical Branch, […], TX MLPCN Grant: NS066510 In multi-cellular eukaryotic organisms, the effects of cAMP are transduced by two ubiquitously-expressed intracellular cAMP receptors, the classic protein kinase A/cAMP-dependent protein kinase (PKA/cAPK) and the more recently discovered exchange protein directly activated by cAMP/cAMP-regulated guanine nucleotide exchange factor (EPAC/cAMP-GEF). Both PKA and EPAC are ubiquitously expressed in all tissues, and an increase in intracellular cAMP levels will lead to the activation of both PKA and EPAC. Therefore, careful dissections of the individual role and relative contribution of EPAC and PKA within the overall cAMP signaling in various model systems are critical for further elucidating the mechanism of cAMP signaling. To date no EPAC-specific antagonists and agonist, as well as isoform-specific agonists have been reported, and developing EPAC-specific pharmacological probes to determine the physiological functions that EPAC play in the overall cAMP-mediated signaling remains a major challenge within the research field. Furthermore, identified regulators of EPAC may lead to new mechanism-based therapeutic strategies specifically targeting the EPAC / cAMP-signaling components as EPAC has been implicated to play important roles in major human pathological conditions such as diabetes, heart disease, and cancer. This qHTS will be used to screen the Molecular Libraries Small Molecule Repository (MLSMR) as a concentration-titration series using the NCGC unique quantitative screening (qHTS) platform to find activators for EPAC1. In addition, this assay will also be used as a counterscreen for the EPAC2 qHTS. This fluorescent based assay is developed and validated for EPAC1 that measures exchange using EPAC effector Rap1 complex with BODIPY-GDP, a GDP analog with a tethered fluorophores. Activators are identified by monitoring the change in fluorescence signal as the exchanged free BODIPY-GDP has a reduced fluorescence compared to Rap1-bound BODIPY-GDP. Increase in signal (activation) is the desired outcome for the EPAC1 agonist while no activity in this assay is desired for the EPAC2 agonist counterscreen. Reference: [1] de Rooij, J., Zwartkruis, F. J., Verheijen, M. H., Cool, R. H., Nijman, S. M., Wittinghofer, A., and Bos, J.L. (1998) Nature 396, 474-477. Kawasaki, H., Springett, G. M., Mochizuki, N., Toki, S., Nakaya, M., Matsuda, M., Housman, D. E., and Graybiel, A. M. (1998) Science 282, 2275-2279.
Briefly, three uL of reagents (100 nM EPAC1, 250 nM RAP1B-BODIPY-GDP, 50 uM GDP) were dispensed into a 1536-well Greiner black solid-bottom medium binding assay plate. Controls and test compounds (23 nL) were transferred to the plate via a Kalypsys pin tool equipped with a 1536-pin array. The plates were centrifuged at 1,000 rpm for 15 seconds followed by 5 minute incubation at room temperature. The assay plates were read at 5 minute intervals for 30 minutes in the ViewLux plate reader using 480nm excitation and 540nm emission filters. The results were normalized to the […] positive control ATA and DMSO.
Potency is read from the fitted curve at half-maximal effect.

Chain of Rap guanine nucleotide exchange factor 3 (Homo sapiens) (O95398 whole entry, looked up): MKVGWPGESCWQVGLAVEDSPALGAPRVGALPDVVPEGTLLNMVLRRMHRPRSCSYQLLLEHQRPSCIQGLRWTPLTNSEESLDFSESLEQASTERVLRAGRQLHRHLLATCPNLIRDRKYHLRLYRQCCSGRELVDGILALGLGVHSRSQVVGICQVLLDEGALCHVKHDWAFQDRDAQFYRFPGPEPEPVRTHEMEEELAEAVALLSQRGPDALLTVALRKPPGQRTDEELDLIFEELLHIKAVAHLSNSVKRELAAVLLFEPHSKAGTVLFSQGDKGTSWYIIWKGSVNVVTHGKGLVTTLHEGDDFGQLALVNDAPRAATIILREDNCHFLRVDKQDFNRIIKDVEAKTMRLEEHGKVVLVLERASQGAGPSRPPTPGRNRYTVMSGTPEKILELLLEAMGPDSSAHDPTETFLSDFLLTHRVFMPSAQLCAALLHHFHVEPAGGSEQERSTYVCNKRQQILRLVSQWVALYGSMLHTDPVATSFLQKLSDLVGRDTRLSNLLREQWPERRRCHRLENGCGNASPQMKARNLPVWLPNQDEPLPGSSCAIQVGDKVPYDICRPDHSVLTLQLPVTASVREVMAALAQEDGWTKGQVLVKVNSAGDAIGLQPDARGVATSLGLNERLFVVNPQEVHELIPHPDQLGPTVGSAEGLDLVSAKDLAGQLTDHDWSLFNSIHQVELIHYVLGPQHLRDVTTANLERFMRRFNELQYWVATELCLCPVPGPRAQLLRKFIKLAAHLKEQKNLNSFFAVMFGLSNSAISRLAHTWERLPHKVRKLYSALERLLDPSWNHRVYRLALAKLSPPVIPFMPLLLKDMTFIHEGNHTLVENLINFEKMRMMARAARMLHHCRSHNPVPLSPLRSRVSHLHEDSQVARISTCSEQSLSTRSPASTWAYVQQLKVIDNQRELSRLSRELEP

SMILES | activity, negative = inhibition | Potency
CN(C)CCNC(=O)c1cccc(-c2cnc3c(NC=O)cc(-c4cccc(C(F)(F)F)c4)cn23)c1 | -30.1% (inactive) | 
C=CCOc1ccc(Br)cc1/C=C1/SC(=Nc2ccc(C(=O)O)cc2)NC1=O |  | 30.1 µM (active)
COc1cc(/C=C2\SC(=O)NC2=O)ccc1Oc1ccc([N+](=O)[O-])cc1[N+](=O)[O-] |  | 42.6 µM (active)
O=C(c1ccco1)N(CCC(c1ccccc1)c1ccco1)Cc1ccco1 (stereo not given) |  | 75.7 µM (active)
COc1ccc([N+](=O)[O-])cc1NC(=S)Nc1ccccc1 | -16.1% (inactive) | 
C/C(C/C(C)=C1/SC(=S)NC1=O)=C1\SC(=S)NC1=O |  | 1.69 µM (active)
CO/N=C/c1ccc(Sc2ccccc2)c([N+](=O)[O-])c1 | -21.4% (inactive) | 
COc1cccc(NC(=O)Cn2cc(C(=O)C3CC3)c3ccccc32)c1 | -4.38% (inactive) | 
CN1CCN(CCC(=O)Nc2ccc(Cl)cc2)CC1 | -20.4% (inactive) | 
C=CCCCN(Cc1ccccc1)S(=O)(=O)c1ccccc1Br | -23.8% (inactive) | 
Cc1ccccc1C(=O)/C(C#N)=N/Nc1c(C)n(C)n(-c2ccccc2)c1=O |  | 42.6 µM (active)
O=C(Nc1cc(C(=O)Nc2ccccc2C(=O)O)cc(C(=O)Nc2ccccc2C(=O)O)c1)c1ccccc1 |  | 2.24 µM (active)
COC(=O)c1ccccc1NC(=O)CN1C(=O)COc2ccccc21 | -23.1% (inactive) | 
Cc1ccccc1N(CC(=O)NC1CCCC1)C(=O)c1csnn1 | -18.9% (inactive) | 
Cc1nc(Cl)sc1C(=O)NC(C)c1ccc(Cl)cc1 (stereo not given) | -14.4% (inactive) | 
O=C1NN(c2ccccc2)C(=O)/C1=C/c1ccc(Sc2cccc3ccccc23)o1 |  | 17.8 µM (active)
CCCOc1c(OC)cccc1C1CC(=O)Nc2cc(OC)c(OC)c(OC)c21 (stereo not given) | -22.4% (inactive) | 
CCOc1cc(C(=O)Nc2ccc3c(c2)n(C)c(=O)c(=O)n3C)cc(OCC)c1OCC | 12% (inactive) | 
CCN(CC)C(=S)Oc1c(Cl)cccc1Cl | -13.3% (inactive) | 
Oc1ccc(-c2c(-c3ccsc3)sc3ccccc23)cc1 | -11.8% (inactive) | 

SMILES | activity, negative = inhibition | Potency
CCOC(=O)c1c(C)nc2sc(C(N)=O)c(N)c2c1-c1ccccc1 | -24.7% (inactive) | 
Cc1cc2oc(=O)c3c(c2cc1OC(=O)c1ccco1)CCCC3 | -23.4% (inactive) | 
Cc1ccc2c(c1)CCCN2C(=O)c1cc(C)c(C)s1 | -15.9% (inactive) | 
COc1cc(/C=C(\C#N)C(=O)NC(C)C)cc(Cl)c1O | -11.2% (inactive) | 
CC(C)CCNC1c2ccccc2C(=O)N1Cc1ccccc1 (stereo not given) | -21.1% (inactive) | 
CCCOc1ccccc1Cn1c(=O)oc2ccccc21 | -26.7% (inactive) | 
CC(OC(=O)CNC(=O)COc1ccccc1)C(=O)N(C)Cc1ccccc1 (stereo not given) | -6.29% (inactive) | 
Cc1cc(C)c2c(CN3CCCCC3)cc(=O)oc2c1 | -22.6% (inactive) | 
O=C(N/N=C/c1cc(Br)c(O)c(Br)c1)c1cc2c(ccc3ccccc32)o1 |  | 39.8 µM (active)
COCCn1c(SCC(=O)c2ccccc2)nc2cc(C(=O)NC3CCCC3)ccc2c1=O | -3.04% (inactive) | 
Cc1c(Cl)ccc2c(C(=O)O)cc(-c3ccccc3)nc12 | -24.8% (inactive) | 
Oc1c(C(c2ccccc2)N2CCN(c3cccc(Cl)c3)CC2)sc2nc(-c3ccco3)nn12 (stereo not given) |  | 47.8 µM (active)
CCCCSc1nc2c(c(=O)n1CC)SC(C)C2 (stereo not given) | -28.6% (inactive) | 
O=C(Nc1ccncc1)c1ccc2ncsc2c1 | -18.8% (inactive) | 
C1=Cc2ccccc2/C1=C\c1ccc2c(c1)OCO2 | -10.7% (inactive) | 
CN1CCN(C(CNC(=O)c2ccc(Br)o2)c2ccc(F)cc2)CC1 (stereo not given) | -5% (inactive) | 
Cc1ccsc1C(=O)OCC(=O)NCCNC(=O)COC(=O)c1sccc1C | -7.87% (inactive) | 
Cc1ccc(S(=O)(=O)/N=C2\C=C(Nc3cccc(C(=O)O)c3)C(=O)c3ccccc32)c(C)c1 |  | 26.9 µM (active)
CN(CC(=O)O)c1ccc(/C=C/c2ccnc3ccccc23)cc1 | -19.1% (inactive) | 
COc1ccc(C(=O)NCCONC(=O)c2ccc(OC)cc2)cc1 | -18.2% (inactive) | 
